# The campaign covered roughly 5,500 compounds. About 2,000 (36%) were called active. Not shown: some 18% with an inconclusive outcome. The list shows a part of the results. Unmarked numbers belong to inactive results. Rule as the data show it: active = normalized growth mostly below about 0.91 (no sharp cut-off); inconclusive = no clear call, values can overlap the other calls; inactive = mostly above about 0.92.
# Experiment: chemical genetic growth profiling, strain panel (AID 1159580);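 also: tested at 20 µM; growth read once vehicle control cultures reached saturation at 30 °C; 1 = growth at the plate median or of vehicle wells; lower values mean less growth of the strain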
# Settings: S. cerevisiae deletion strains, growth OD
structure (smiles),measurement,setting,value
COc1cc2c(cc1-c1coc3c4c(c(OC)cc3c1=O)OC(C)(C)C=C4)OCO2,normalized growth,"locus YAL013W, strain DEP1, stronger effect = lower value",0.934
same,normalized growth,"locus YAL021C, strain ccr4, stronger effect = lower value",0.993
same,normalized growth,"locus YAL026C, strain drs2, stronger effect = lower value",1.03
same,normalized growth,"locus YAL030W, strain snc1, stronger effect = lower value",1.03
same,normalized growth,"locus YBL061C, strain skt5, stronger effect = lower value",1.02
same,normalized growth,"locus YBR009C, strain hhf1, stronger effect = lower value",0.95
same,normalized growth,"locus YBR021W, strain FUR4, stronger effect = lower value",1.05
same,normalized growth,"locus YBR023C, strain chs3, stronger effect = lower value",0.971
same,normalized growth,"locus YBR171W, strain sec66, stronger effect = lower value",1.03
same,normalized growth,"locus YBR229C, strain ROT2, stronger effect = lower value",0.994
same,normalized growth,"locus YBR231C, strain swc5, stronger effect = lower value",1.04
same,normalized growth,"locus YBR279W, strain paf1, stronger effect = lower value",0.985
same,normalized growth,"locus YCL011C, strain gbp2, stronger effect = lower value",1
same,normalized growth,"locus YCL016C, strain dcc1, stronger effect = lower value",0.982
same,normalized growth,"locus YCL029C, strain bik1, stronger effect = lower value",0.985
same,normalized growth,"locus YCL061C, strain MRC1, stronger effect = lower value",1.01
same,normalized growth,"locus YCL069W, strain vba3, stronger effect = lower value",1.05
same,normalized growth,"locus YCR088W, strain abp1, stronger effect = lower value",1.05
same,normalized growth,"locus YDL005C, strain med2, stronger effect = lower value",1.04
same,normalized growth,"locus YDL035C, strain GPR1, stronger effect = lower value",0.998
same,normalized growth,"locus YDL040C, strain nat1, stronger effect = lower value",1.02
same,normalized growth,"locus YDL074C, strain BRE1, stronger effect = lower value",0.902
same,normalized growth,"locus YDL101C, strain DUN1, stronger effect = lower value",0.95
same,normalized growth,"locus YDL134C, strain PPH21, stronger effect = lower value",0.907
same,normalized growth,"locus YDL185W, strain tfp1, stronger effect = lower value",1.01
same,normalized growth,"locus YDL192W, strain arf1, stronger effect = lower value",0.966
same,normalized growth,"locus YDR001C, strain nth1, stronger effect = lower value",1.04
same,normalized growth,"locus YDR069C, strain doa4, stronger effect = lower value",1.04
same,normalized growth,"locus YDR101C, strain arx1, stronger effect = lower value",1
same,normalized growth,"locus YDR137W, strain rgp1, stronger effect = lower value",0.654 (active)
same,normalized growth,"locus YDR159W, strain sac3, stronger effect = lower value",0.981
same,normalized growth,"locus YDR162C, strain NBP2, stronger effect = lower value",0.884
same,normalized growth,"locus YDR195W, strain ref2",1.18 [resistant] (active)
same,normalized growth,"locus YDR297W, strain sur2, stronger effect = lower value",1.02
same,normalized growth,"locus YDR318W, strain mcm21, stronger effect = lower value",0.964
same,normalized growth,"locus YDR334W, strain swr1, stronger effect = lower value",1.04
same,normalized growth,"locus YDR335W, strain msn5, stronger effect = lower value",1.03
same,normalized growth,"locus YDR388W, stronger effect = lower value",0.986
same,normalized growth,"locus YDR392W, strain spt3, stronger effect = lower value",0.295 (active)
same,normalized growth,"locus YDR502C, strain sam2, stronger effect = lower value",0.97
same,normalized growth,"locus YEL003W, strain gim4, stronger effect = lower value",1.02
same,normalized growth,"locus YEL037C, strain rad23, stronger effect = lower value",1.04
same,normalized growth,"locus YEL061C, strain CIN8 (second series), stronger effect = lower value",1.04
same,normalized growth,"locus YER015W, strain faa2, stronger effect = lower value",0.991
same,normalized growth,"locus YER016W, strain bim1, stronger effect = lower value",1.03
same,normalized growth,"locus YER110C, stronger effect = lower value",0.994
same,normalized growth,"locus YER111C, strain swi4, stronger effect = lower value",0.994
same,normalized growth,"locus YER155C, strain BEM2 (second series), stronger effect = lower value",0.926
same,normalized growth,"locus YER155C, strain BEM2, stronger effect = lower value",0.988
same,normalized growth,"locus YER167W, strain BCK2, stronger effect = lower value",1.01
same,normalized growth,"locus YFR010W, strain ubp6, stronger effect = lower value",1.07
same,normalized growth,"locus YGL078C, strain dbp3, stronger effect = lower value",0.983
same,normalized growth,"locus YGL086W, strain mad1, stronger effect = lower value",0.959
same,normalized growth,"locus YGL167C, strain pmr1, stronger effect = lower value",1.02
same,normalized growth,"locus YGL173C, strain kem1, stronger effect = lower value",1
same,normalized growth,"locus YGL227W, strain vid30, stronger effect = lower value",1.08
same,normalized growth,"locus YGL240W, strain doc1, stronger effect = lower value",0.984
same,normalized growth,"locus YGL248W, strain PDE1, stronger effect = lower value",0.929
same,normalized growth,"locus YGL253W, strain hxk2, stronger effect = lower value",1.01
same,normalized growth,"locus YGR135W, strain pre9, stronger effect = lower value",0.916
same,normalized growth,"locus YGR252W, strain gcn5, stronger effect = lower value",0.863
same,normalized growth,"locus YHR013C, strain ard1, stronger effect = lower value",0.991
same,normalized growth,"locus YHR027C, strain rpn1, stronger effect = lower value",1.03
same,normalized growth,"locus YHR030C, strain SLT2, stronger effect = lower value",0.968
same,normalized growth,"locus YHR079C, strain IRE1 (second series), stronger effect = lower value",0.995
same,normalized growth,"locus YHR094C, strain hxt1, stronger effect = lower value",1
same,normalized growth,"locus YHR129C, strain ARP1, stronger effect = lower value",0.959
same,normalized growth,"locus YHR142W, strain chs7, stronger effect = lower value",0.976
same,normalized growth,"locus YHR200W, strain rpn10, stronger effect = lower value",0.957
same,normalized growth,"locus YIL066C, strain RNR3, stronger effect = lower value",0.991
same,normalized growth,"locus YIL073C, strain SPO22, stronger effect = lower value",0.919
same,normalized growth,"locus YIL125W, strain kgd1, stronger effect = lower value",0.982
same,normalized growth,"locus YIR030C, strain dcg1, stronger effect = lower value",1
same,normalized growth,"locus YJL092W, strain hpr5, stronger effect = lower value",1.04
same,normalized growth,"locus YJL095W, strain BCK1 (second series), stronger effect = lower value",0.974
same,normalized growth,"locus YJL095W, strain BCK1, stronger effect = lower value",0.809
same,normalized growth,"locus YJL115W, strain asf1, stronger effect = lower value",1.04
same,normalized growth,"locus YJL129C, strain trk1, stronger effect = lower value",1.03
same,normalized growth,"locus YJL134W, strain LCB3, stronger effect = lower value",1
same,normalized growth,"locus YJL154C, strain vps35, stronger effect = lower value",1.04
same,normalized growth,"locus YJL164C, strain tpk1, stronger effect = lower value",0.968
same,normalized growth,"locus YJL166W, strain qcr8, stronger effect = lower value",0.933
same,normalized growth,"locus YJL168C, strain set2, stronger effect = lower value",0.985
same,normalized growth,"locus YJL187C, strain SWE1 (second series), stronger effect = lower value",0.938
same,normalized growth,"locus YKL009W, strain mrt4, stronger effect = lower value",1.01
same,normalized growth,"locus YKL068W, stronger effect = lower value",1
same,normalized growth,"locus YKL085W, strain MDH1 (second series), stronger effect = lower value",1
same,normalized growth,"locus YKL085W, strain MDH1, stronger effect = lower value",1
same,normalized growth,"locus YKL160W, strain elf1, stronger effect = lower value",0.927
same,normalized growth,"locus YKR001C, strain vps1, stronger effect = lower value",0.937
same,normalized growth,"locus YKR026C, strain gcn3, stronger effect = lower value",1.06
same,normalized growth,"locus YKR091W, strain srl3, stronger effect = lower value",1.02
same,normalized growth,"locus YLL001W, strain dnm1, stronger effect = lower value",1.01
same,normalized growth,"locus YLL026W, stronger effect = lower value",1.04
same,normalized growth,"locus YLL041C, strain sdh2, stronger effect = lower value",1.03
same,normalized growth,"locus YLR027C, strain aat2, stronger effect = lower value",0.992
same,normalized growth,"locus YLR039C, strain RIC1, stronger effect = lower value",0.788
same,normalized growth,"locus YLR058C, strain SHM2, stronger effect = lower value",0.984
same,normalized growth,"locus YLR102C, strain apc9, stronger effect = lower value",0.997
same,normalized growth,"locus YLR221C, strain rsa3, stronger effect = lower value",1.01
same,normalized growth,"locus YLR258W, strain gsy2, stronger effect = lower value",0.978
same,normalized growth,"locus YLR262C, strain YPT6 (second series), stronger effect = lower value",0.681 (active)
same,normalized growth,"locus YLR268W, strain sec22, stronger effect = lower value",0.998
same,normalized growth,"locus YLR320W, strain mms22, stronger effect = lower value",0.912
same,normalized growth,"locus YLR342W, strain FKS1 (second series), stronger effect = lower value",0.936
same,normalized growth,"locus YLR342W, strain FKS1, stronger effect = lower value",0.968
same,normalized growth,"locus YLR357W, strain rsc2, stronger effect = lower value",1.12
same,normalized growth,"locus YLR370C, strain arc18, stronger effect = lower value",0.973
same,normalized growth,"locus YLR371W, strain rom2, stronger effect = lower value",1.02
same,normalized growth,"locus YLR384C, strain iki3, stronger effect = lower value",1.03
same,normalized growth,"locus YLR418C, strain cdc73, stronger effect = lower value",0.798 (active)
same,normalized growth,"locus YML016C, strain PPZ1, stronger effect = lower value",0.987
same,normalized growth,"locus YML032C, strain rad52, stronger effect = lower value",0.963
same,normalized growth,"locus YML120C, strain ndi1, stronger effect = lower value",0.971
same,normalized growth,"locus YML124C, strain tub3, stronger effect = lower value",1
same,normalized growth,"locus YMR058W, strain fet3, stronger effect = lower value",1
same,normalized growth,"locus YMR078C, strain ctf18, stronger effect = lower value",0.986
same,normalized growth,"locus YMR125W, strain sto1, stronger effect = lower value",1.01
same,normalized growth,"locus YMR129W, stronger effect = lower value",1.03
same,normalized growth,"locus YMR205C, strain PFK2, stronger effect = lower value",0.919
same,normalized growth,"locus YMR223W, strain ubp8, stronger effect = lower value",0.928
same,normalized growth,"locus YMR231W, strain pep5, stronger effect = lower value",1.01
same,normalized growth,"locus YMR307W, strain GAS1, stronger effect = lower value",0.685
same,normalized growth,"locus YNL067W, strain RPL9B, stronger effect = lower value",0.956
same,normalized growth,"locus YNL071W, strain lat1, stronger effect = lower value",0.799 (active)
same,normalized growth,"locus YNL209W, strain ssb2, stronger effect = lower value",1
same,normalized growth,"locus YNL233W, strain BNI4, stronger effect = lower value",0.868 (active)
same,normalized growth,"locus YNL248C, strain rpa49, stronger effect = lower value",1.1
same,normalized growth,"locus YNL250W, strain rad50, stronger effect = lower value",0.972
same,normalized growth,"locus YNL271C, strain bni1, stronger effect = lower value",0.991
same,normalized growth,"locus YNL298W, strain CLA4, stronger effect = lower value",0.953
same,normalized growth,"locus YNL307C, strain MCK1, stronger effect = lower value",0.907
same,normalized growth,"locus YNL322C, strain KRE1 (second series), stronger effect = lower value",1.04
same,normalized growth,"locus YNR049C, strain mso1, stronger effect = lower value",1.03
same,normalized growth,"locus YNR052C, strain pop2, stronger effect = lower value",0.944
same,normalized growth,"locus YOL006C, strain TOP1, stronger effect = lower value",0.842
same,normalized growth,"locus YOL012C, strain htz1",0.696
same,normalized growth,"locus YOL147C, strain pex11, stronger effect = lower value",0.996
same,normalized growth,"locus YOR001W, strain rrp6, stronger effect = lower value",1.02
same,normalized growth,"locus YOR061W, strain CKA2, stronger effect = lower value",1.02
same,normalized growth,"locus YOR069W, strain VPS5, stronger effect = lower value",0.973
same,normalized growth,"locus YOR070C, strain gyp1, stronger effect = lower value",0.992
same,normalized growth,"locus YOR080W, strain dia2, stronger effect = lower value",1.04
same,normalized growth,"locus YOR083W, strain WHI5, stronger effect = lower value",0.959
same,normalized growth,"locus YOR106W, strain vam3, stronger effect = lower value",0.996
same,normalized growth,"locus YOR136W, strain idh2, stronger effect = lower value",0.98
same,normalized growth,"locus YOR144C, strain elg1, stronger effect = lower value",0.993
same,normalized growth,"locus YOR184W, strain ser1, stronger effect = lower value",0.904
same,normalized growth,"locus YOR265W, strain rbl2, stronger effect = lower value",1.01
same,normalized growth,"locus YOR270C, strain vph1, stronger effect = lower value",0.871
same,normalized growth,"locus YOR290C, strain snf2, stronger effect = lower value",0.948
same,normalized growth,"locus YOR316C, strain cot1, stronger effect = lower value",0.985
same,normalized growth,"locus YPL051W, strain arl3, stronger effect = lower value",0.895 (active)
same,normalized growth,"locus YPL078C, strain atp4, stronger effect = lower value",0.95
same,normalized growth,"locus YPL106C, strain sse1, stronger effect = lower value",1.05
same,normalized growth,"locus YPL240C, strain hsp82, stronger effect = lower value",1.04
same,normalized growth,"locus YPR119W, strain clb2, stronger effect = lower value",0.995
same,normalized growth,"locus YPR141C, strain kar3, stronger effect = lower value",0.999
same,normalized growth,"locus YPR163C, strain tif3, stronger effect = lower value",0.986
same,normalized growth,"locus YPR167C, strain met16, stronger effect = lower value",0.972
same,normalized growth,"strain wtn01, stronger effect = lower value",0.989

# From PubChem BioAssay AID1159580 (chemical genetic matrix, 2015)
